According to PubChem BioAssay (EPA / NIEHS):
Inconclusive results are not listed. Calls of active or inactive are those of the source. Rule for the calls, unless noted: active = hit-call score of the fitted dose curve at least 0.9, where 1 is the maximum; inactive = score below 0.9.

Tests used:
[1] = IUF_NPC1b_proliferation_BrdU_72hr: Leibniz Research Institute for Environmental Medicine (IUF) 72-hour Neural Progenitor Cell Bromodeoxyuridine (BrdU) Proliferation Assay (NPC1b) (AID 2284207)
Procedure, shortened: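 Proliferation of primary human neural progenitor cells: 72 h compound treatment at 37C, 5% CO2, pH 7.2-7.6, in EGF/FGF-containing medium. Readout is BrdU uptake (last 16 h) by chemiluminescent ELISA, normalised to DMSO.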

[2] = IUF_NPC1a_proliferation_area_72hr: Leibniz Research Institute for Environmental Medicine (IUF) 72-hour Neural Progenitor Cell Proliferation Area Assay (NPC1a) (AID 2284208)
Procedure, shortened: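 Proliferation is scored as sphere area gain in primary human fetal neural progenitors treated for 72 h in EGF/FGF-containing medium. Viability, LDH and BrdU readouts come from the same wells.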

[3] = IUF_NPC1_viability_72hr: Viability Assessment at 72 hours in the Leibniz Research Institute for Environmental Medicine (IUF) Neural Progenitor Cell Proliferation Assay (NPC1) (AID 2284209)
Procedure, shortened: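 hNPC spheres, 1/well, EGF+FGF medium, 37C/5% CO2; dosed day 0, 72 h, no re-dosing. Resazurin reduction (alamar blue) fluorescence; DMSO = negative control/baseline; growth-factor-free wells as positive control.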

[4] = CCTE_Mundy_HCI_Cortical_Synap_Neur_Matur_NeuriteSpotCountPerNeuriteLength: CCTE's Synaptogenesis and Neurite Maturation Assay in rat cortical cells for Neurite Spot Count per Neurite Length, Mundy Lab (AID 2284210)
Procedure, shortened: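 Primary rat cortical neurons, compound exposure DIV 7–12, 288.33 h endpoint. Hoechst, anti-MAP2 and anti-synaptophysin labelling; neurite-associated puncta per neurite length scored by automated imaging relative to DMSO controls.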

[5] = CCTE_Mundy_HCI_Cortical_Synap_Neur_Matur_BPCount: CCTE's Synaptogenesis and Neurite Maturation Assay in rat cortical cells for Branch Point Count, Mundy Lab (AID 2284211)
Procedure, shortened: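 Rat primary cortical cultures, AraC added DIV 5; chemicals dosed DIV 7 through DIV 12. Fixed cells stained for MAP2, synaptophysin and Hoechst; neurite branch points counted by automated high-content imaging, fitted relative to DMSO.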

[6] = CCTE_Mundy_HCI_Cortical_NOG_NeuriteCount: CCTE's Neurite Outgrowth Assay in rat cortical cells for Neurite Count, Mundy Lab (AID 2284212);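 note: cells fixed about two days after chemical exposure began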
Procedure, shortened: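 Neurite number per cell from high-content imaging of betaIII-tubulin immunostaining, with Hoechst nuclear counterstain.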

[7] = CCTE_Mundy_HCI_Cortical_NOG_NeuriteLength: CCTE's Neurite Outgrowth Assay in rat cortical cells for Neurite Length, Mundy Lab (AID 2284213);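 note: neurites imaged about 48 to 50 h after chemical exposure began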
Procedure, shortened: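 Neurite length was read by high-content imaging of βIII-tubulin-labelled neurites in rat primary cortical cultures. Activity was fitted relative to DMSO.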

[8] = CCTE_Mundy_HCI_Cortical_Synap_Neur_Matur_NeuriteLength: CCTE's Synaptogenesis and Neurite Maturation Assay in rat cortical cells for Neurite Length, Mundy Lab (AID 2284214)
Procedure, shortened: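 Rat cortical neurons, AraC at DIV 5; compound + media change DIV 7, end DIV 12 (288.33 h). Fix, MAP2/synaptophysin/Hoechst immunostain, automated HCI of neurite length vs DMSO.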

[9] = CCTE_Mundy_HCI_Cortical_Synap_Neur_Matur_NeuriteSpotCountPerNeuron: CCTE's Synaptogenesis and Neurite Maturation Assay in rat cortical cells for Neurite Spot Count per Neuron Count, Mundy Lab (AID 2284215)
Procedure, shortened: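 Synapse density is scored as synaptophysin spots along neurites per neuron in fixed rat cortical neurons, measured at DIV 12 after chemical dosing at DIV 7. DMSO is the negative control and activity baseline.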

[10] = CCTE_Mundy_HCI_Cortical_Synap_Neur_Matur_SynapseCount: CCTE's Synaptogenesis and Neurite Maturation Assay in rat cortical cells for Synapse Count, Mundy Lab (AID 2284218)
Procedure, shortened: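 Primary rat cortical culture; AraC DIV 5 to arrest glia; compound + media change DIV 7; terminated DIV 12. PFA/Hoechst fix, anti-MAP2 + anti-synaptophysin immunostain; HCI synapse count/neuron; DMSO = baseline.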

[11] = CCTE_Mundy_HCI_hN2_NOG_NeuriteCount: CCTE's Neurite Outgrowth Assay in human hN2 cells for Neurite Count, Mundy Lab (AID 2284219; active = hit-call score of the fitted dose curve at least 0.9, where 1 is the maximum)
Procedure, shortened: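 In this morphology assay, hNP1-derived neurons received test chemical 2 h post-plating and were fixed two days later in warm paraformaldehyde/sucrose containing Hoechst 33342. Neurites, labelled by rabbit anti-βIII-tubulin (1:800) and Alexa Fluor-488 (1:500), were counted automatically.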

[12] = CCTE_Mundy_HCI_hN2_NOG_NeuriteLength: CCTE's Neurite Outgrowth Assay in human hN2 cells for Neurite Length, Mundy Lab (AID 2284220; active = hit-call score of the fitted dose curve at least 0.9, where 1 is the maximum)
Procedure, shortened: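 Plate hNP1-derived neurons, then add chemical 2 h later as a 1/10 dilution. Stain with anti-βIII-tubulin then Alexa Fluor-488 secondary, and image automatically to measure neurite length.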

[13] = CCTE_Mundy_HCI_hN2_NOG_NeuronCount: CCTE's Neurite Outgrowth Assay in human hN2 cells for Neuron Count, Mundy Lab (AID 2284221; active = hit-call score of the fitted dose curve at least 0.9, where 1 is the maximum)
Procedure, shortened: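 Read-out is the number of betaIII-tubulin-positive neurons imaged by automated high-content analysis, with DMSO as negative control.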

[14] = CCTE_Mundy_HCI_Cortical_Synap_Neur_Matur_NeuriteCount: CCTE's Synaptogenesis and Neurite Maturation Assay in rat cortical cells for Neurite Count, Mundy Lab (AID 2284222)
Procedure, shortened: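 Rat cortical neurons, 96-well; AraC DIV 5; chemical + media change DIV 7; end DIV 12. Fix PFA/Hoechst, anti-MAP2 + anti-synaptophysin IF. HCI neurite count vs DMSO baseline.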

[15] = CCTE_Mundy_HCI_Cortical_Synap_Neur_Matur_CellBodySpotCount: CCTE's Synaptogenesis and Neurite Maturation Assay in rat cortical cells for Cell Body Spot Count, Mundy Lab (AID 2284223)
Procedure, shortened: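 Synapse number at neuronal cell bodies was quantified as synaptophysin puncta per neuron in rat cortical cultures exposed from DIV 7 to DIV 12. Values were normalised to DMSO.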

[16] = UKN2_HCS_IMR90_cell_viability: Viability Assessment in the University of Konstanz (UKN) Leist Lab Neural Crest Cell Migration Assay in human induced IMR90 Pluripotent Stem Cells (UKN2) (AID 2284233);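 note: viability of neural crest cells differentiated from IMR90 iPSC measured by calcein-AM fluorescence imaging; cells exposed to compound for 24 h after a 24 h migration phase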
Procedure, shortened: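 Human IMR90-derived neural crest cells were allowed to migrate for 24 h into a cell-free zone, then exposed to test chemicals for 24 h. Calcein-AM and Hoechst staining with high-content imaging gave viability, analysed against DMSO baseline.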

[17] = CCTE_Mundy_HCI_Cortical_NOG_BPCount: CCTE's Neurite Outgrowth Assay in rat cortical cells for Branch Point Count, Mundy Lab (AID 2284237);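 note: branch points counted about two days after chemical exposure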
Procedure, shortened: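 Measured 50.33 h after dosing, this morphology endpoint uses rat primary cortical cultures labelled for betaIII-tubulin. Branch points are quantified by high-content imaging, with DMSO as negative control and baseline.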

[18] = CCTE_Mundy_HCI_hNP1_Casp3_7: CCTE's Caspase-Glo 3/7 Assay in human neuroprogenitor cells for Apoptosis, Mundy Lab (AID 2284240)
Procedure, shortened: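 Apoptosis is scored by activated caspase-3/7 luminescence in WA09-derived neural progenitor cells, measured 26.5 h after chemical dosing. Values represent gain of signal relative to DMSO vehicle.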

[19] = CCTE_Mundy_HCI_hNP1_CellTiter: CCTE's Cell Titer-Glo 2 Assay in human neuroprogenitor cells for Viability, Mundy Lab (AID 2284241; active = hit-call score of the fitted dose curve at least 0.9, where 1 is the maximum)
Procedure, shortened: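 Human neural progenitor cells (hNP1, WA09-derived) were plated on poly-L-ornithine/laminin and grown 40 to 44 hours at 37 °C, 5% CO2 before chemical addition. Twenty-four hours later, ATP was measured by CellTiter-Glo luminescence; loss of signal versus DMSO indicates reduced viability.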

[20] = CCTE_Mundy_HCI_Cortical_Synap_Neur_Matur_NeuronCount: CCTE's Synaptogenesis and Neurite Maturation Assay in rat cortical cells for Neuron Count, Mundy Lab (AID 2284242; active = hit-call score of the fitted dose curve at least 0.9, where 1 is the maximum;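 note: hits reduce neuron count versus DMSO baseline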)
Procedure, shortened: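 Neuron number was scored by automated high-content imaging of Hoechst- and MAP2-labelled rat primary cortical cells. Glial growth was arrested with AraC at DIV 5, compounds were applied from DIV 7, and cultures ended at DIV 12.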

[21] = IUF_NPC2c_oligodendrocyte_migration_120hr: Leibniz Research Institute for Environmental Medicine (IUF) 120-hour Neural Progenitor Cell Migration Assay for Oligodendrocyte Migration (NPC2c) (AID 2284297);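 note: O4-positive oligodendrocyte migration distance divided by radial glia migration distance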
Procedure, shortened: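 Primary hNPC spheres migrating on extracellular matrix, exposed five days to a 7-point dilution series with solvent control. Oligodendrocyte migration was scored by high-content imaging of O4 immunostaining and expressed relative to radial glia distance.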

[22] = IUF_NPC2a_radial_glia_migration_120hr: Leibniz Research Institute for Environmental Medicine (IUF) 120-hour Neural Progenitor Cell Migration Assay for Radial Glia Migration (NPC2a) (AID 2284298)
Procedure, shortened: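 In this multiplexed test, fetal hNPC spheres migrate radially on poly-D-lysine/laminin in N2 medium (37C, 5% CO2, pH 7.2-7.6) under continuous compound exposure over five days. Migration is scored at 120 h from automated Hoechst nuclear imaging.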

[23] = IUF_NPC2a_radial_glia_migration_72hr: Leibniz Research Institute for Environmental Medicine (IUF) 72-hour Neural Progenitor Cell Migration Assay for Radial Glia Migration (NPC2a) (AID 2284299)
Procedure, shortened: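 Primary hNPC spheres, fetal brain GW 16-19, on PDL/laminin; DMEM/F12 3:1 + 1% N2. Compound dosed day 0, 7 conc. + SC, half-medium refresh day 3. 72 h brightfield, migration distance core-to-front (um), 4 directions averaged.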

[24] = IUF_NPC2b_neuronal_migration_120hr: Leibniz Research Institute for Environmental Medicine (IUF) 120-hour Neural Progenitor Cell Migration Assay for Neuron Migration (NPC2b) (AID 2284300)
Procedure, shortened: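 Neurons identified by TUBB3 immunostaining and Hoechst nuclei; migration distance measured automatically on fixed wells at 120 h, normalized to glia migration. Exposure spanned five days of differentiation in N2 medium, seven test concentrations.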

[25] = IUF_NPC3_neuronal_differentiation_120hr: Leibniz Research Institute for Environmental Medicine (IUF) 120-hour Neuronal Differentiation Assay (NPC3) (AID 2284301)
Procedure, shortened: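 Single 0.3 mm neurospheres from human fetal cortex were plated in differentiation medium containing test compound. Medium was half-replaced on day 3. After 120 h cells were fixed, immunostained and imaged, and neuronal fraction was scored against DMSO control.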

[26] = IUF_NPC4_neurite_length_120hr: Leibniz Research Institute for Environmental Medicine (IUF) 120-hour Neuronal Morphology Assay for Neurite Length (NPC4) (AID 2284302)
Procedure, shortened: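 Read-out is mean neurite length in µm of TUBB3-positive neurons, skeletonized from high-content fluorescence images after 120 h. Single 0.3 mm primary human neural progenitor spheres differentiated on poly-D-lysine/laminin under continuous compound exposure; DMSO was baseline.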

[27] = IUF_NPC5_oligodendrocyte_differentiation_120hr: Leibniz Research Institute for Environmental Medicine (IUF) 120-hour Oligodendrocyte Differentiation Assay (NPC5) (AID 2284304; active = hit-call score of the fitted dose curve at least 0.9, where 1 is the maximum;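 note: primary human fetal neural progenitor spheres plated to migrate and differentiate; share of O4-positive cells among Hoechst nuclei found by CNN image analysis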)
Procedure, shortened: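 Human primary NPC neurospheres migrating and differentiating on laminin for 120 h under continuous compound exposure (serial dilution, solvent control). Endpoint: percent O4+ oligodendrocytes among Hoechst nuclei, detected by CNN image analysis, with DMSO as negative control.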

[28] = IUF_NPC4_neurite_area_120hr: Leibniz Research Institute for Environmental Medicine (IUF) 120-hour Neuronal Morphology Assay for Neurite Area (NPC4) (AID 2284305; active = hit-call score of the fitted dose curve at least 0.9, where 1 is the maximum)
Procedure, shortened: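 Neurite area is read out as the mean pixel area, excluding nuclei, of skeletonized TUBB3-positive neurons imaged after 120 h. Primary human neural progenitor spheres differentiated on poly-D-lysine/laminin with compound present from day 0. Activity was referenced to DMSO controls.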

[29] = IUF_NPC2-5_cytotoxicity_72hr: Cytotoxicity Assessment at 72 hours in the Leibniz Research Institute for Environmental Medicine (IUF) Neural Progenitor Cell Migration and Differentiation Assay for Cytotoxicity (NPC2-5) (AID 2284306; active = hit-call score of the fitted dose curve at least 0.9, where 1 is the maximum;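 note: LDH release into supernatant measured by resorufin fluorescence marking membrane damage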)
Procedure, shortened: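 Membrane integrity loss was scored from fluorescence (RFU) of resorufin generated by LDH in culture supernatant, 72 h after dosing. Differentiating human progenitor spheres received seven serial compound concentrations alongside a solvent control.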

[30] = IUF_NPC2-5_cytotoxicity_120hr: Cytotoxicity Assessment at 120 hours in the Leibniz Research Institute for Environmental Medicine (IUF) Neural Progenitor Cell Migration and Differentiation Assay (NPC2-5) (AID 2284307; active = hit-call score of the fitted dose curve at least 0.9, where 1 is the maximum)
Procedure, shortened: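 Fluorescence (RFU) from LDH-driven resazurin reduction in medium supernatants measured loss of membrane integrity after 120 h of compound exposure of differentiating primary human neural progenitor spheres on an extracellular matrix.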

[31] = IUF_NPC2-5_cell_number_120hr: Cell Number Assessment at 120 hours in the Leibniz Research Institute for Environmental Medicine (IUF) Neural Progenitor Cell Migration and Differentiation Assay (NPC2-5) (AID 2284308);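 note: count of Hoechst-stained nuclei in migration zone around plated human neural progenitor spheres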
Procedure, shortened: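 Cell number is taken as all Hoechst-positive nuclei detected in the area into which cells migrate out of the sphere, scored at 120 h and referenced to DMSO solvent control, which was kept at no more than 0.1%.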

[32] = IUF_NPC2-5_viability_120hr: Viability Assessment at 120 hours in the Leibniz Research Institute for Environmental Medicine (IUF) Neural Progenitor Cell Migration and Differentiation Assay (NPC2-5) (AID 2284312)
Procedure, shortened: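 Alamar blue resorufin fluorescence read after 5 days of differentiation, with compound present from day 0 and replenished at day 3. Primary hNPC spheres on laminin-coated plates, 37C; seven concentrations plus solvent control, fitted against DMSO.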

[33] = IUF_NPC1_cytotoxicity_72hr: Cytotoxicity Assessment at 72 hours in the Leibniz Research Institute for Environmental Medicine (IUF) Neural Progenitor Cell Proliferation Assay (NPC1) (AID 2284332; active = hit-call score of the fitted dose curve at least 0.9, where 1 is the maximum;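 note: rising LDH signal means more cytotoxicity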)
Procedure, shortened: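 Spheres of primary human neural progenitors are plated one per well on day 0 in growth-factor medium and dosed at once. After three days at 37C, supernatant LDH is measured fluorimetrically via resazurin reduction.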

Brc1ccc(Oc2ccc(Br)cc2Br)c(Br)c1
outcome [1]: inactive
outcome [2]: inactive
outcome [3]: inactive
AC50 [4]: 4.11 µM (active)
AC50 [5]: 3.98 µM (active)
AC50 [6]: 23.6 µM (active)
AC50 [7]: 25.2 µM (active)
AC50 [8]: 4.59 µM (active)
AC50 [9]: 8.25 µM (active)
AC50 [10]: 8.79 µM (active)
AC50 [11]: 8.93 µM (active)
AC50 [12]: 8.87 µM (active)
AC50 [13]: 4.6 µM (active)
AC50 [14]: 5.14 µM (active)
outcome [15]: inactive
outcome [16]: inactive
AC50 [17]: 25.6 µM (active)
outcome [18]: inactive
outcome [19]: inactive
AC50 [20]: 7.42 µM (active)
outcome [21]: inactive
outcome [22]: inactive
outcome [23]: inactive
outcome [24]: inactive
outcome [25]: inactive
outcome [26]: inactive
AC50 [27]: 10.4 µM (active)
outcome [28]: inactive
outcome [29]: inactive
outcome [30]: inactive
outcome [31]: inactive
outcome [32]: inactive
outcome [33]: inactive
